Inconclusive results are not listed. Calls of active or inactive are those of the source. The call rests on the fitted dose curve; in most records, active means well fitted curve in the direction sought with a large enough effect; inconclusive means small, poorly fitted or top-dose-only effect, or another doubt; inactive means no such curve, though single readings can be large; an effect the other way counts as inactive or inconclusive.
Tests used:
[1] = Cell Viability - LYMP2-001 (AID 921); further: series mostly up to about 92 µM; nearly all actives have a fitted effect of over 70% in size
Method in brief: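 Human lymphoblastoid LYMP2-001 cells, 2500 per well, in complete medium, treated 24 h at 37 C. Viability from cellular ATP by CellTiter-Glo luminescence; AC50 from Hill-equation fits of qHTS concentration-response.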

[2] = MultiTox-Fluor Cytotoxicity Assay - LYMP1-001 - Dead Cells (AID 946);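 further: cells exposed to compound for 16 h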
Method in brief: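 Seed 2500 LYMP1-001 cells/well, incubate 5 hr at 37 C; add compound, 16 hr at 37 C; add MultiTox-Fluor reagent, 60 min RT; read dead-cell fluorescence Ex/Em=485/520. Normalize to DMSO and 15 uM tetraoctylammonium bromide.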

[3] = MultiTox-Fluor Cytotoxicity Assay - LYMP1-001 - Live Cells (AID 947)
[4] = Cell Viability - LYMP1-002 - Assay at 16 hr (AID 948)
Method in brief: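 LYMP1-002 human lymphoblastoid cells, 2500/well, were treated with compounds for 16 hr at 37 C in complete medium. Viability was read as intracellular ATP by CellTiter-Glo luminescence, and AC50 was derived from a Hill fit to concentration-response data.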

[5] = MultiTox-Fluor Cytotoxicity Assay - LYMP1-002 - Live Cells (AID 955);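 further: cells exposed to compound for 16 hours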
Method in brief: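 LYMP1-002 lymphoblastoid cells; 2500 cells/well; 16 hr compound exposure, 37 C; MultiTox-Fluor reagent 60 min RT; live-cell fluorescence Ex/Em=405/510; qHTS concentration-response, Hill-equation AC50; tetraoctylammonium bromide positive control.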

[6] = MultiTox-Fluor Cytotoxicity Assay - LYMP1-002 - Dead Cells (AID 960);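 further: cells exposed to compound for 16 h at 37 °C; nearly all actives have a fitted effect of over 60% in size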
Method in brief: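 Readout: fluorescence at 485/520 from cell-impermeant bis-AAF-R110 cleaved by proteases leaking from damaged cells. LYMP1-002 lymphoblastoid line, 16 hr compound treatment at 37 C, concentration-response in qHTS format; Hill-equation AC50 values.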

[7] = MultiTox-Fluor Cytotoxicity Assay - LYMP1-003 - Dead Cells (AID 961);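 further: cells exposed to compound for 16 h at 37 °C; nearly all actives have a fitted effect of over 70% in size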
Method in brief: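 LYMP1-003 lymphoblastoid, 2500 cells/well, 5 hr settle then 16 hr cpd at 37 C; MultiTox-Fluor reagent 60 min RT; Ex/Em 485/520 dead-cell signal; norm. DMSO = 0%, 15 uM tetraoctylammonium bromide = 100%; Hill AC50.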

[8] = MultiTox-Fluor Cytotoxicity Assay - LYMP1-003 - Live Cells (AID 962);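 further: cells exposed to compound for 16 hours at 37 °C; cytotoxic hits lower the live-cell protease signal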
Method in brief: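 Readout: live-cell fluorescence (Ex/Em=405/510) from GF-AFC cleavage after 60 min MultiTox-Fluor reagent at room temperature. Lymphoblastoid LYMP1-003 cells, 16 hr compound treatment, 37 C. Concentration-response fitted to standard Hill equation for AC50.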

[9] = Cell Viability - LYMP1-003 - Assay at 24 hr (AID 963)
Method in brief: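 CellTiter-Glo luminescence (intracellular ATP) read after 24 hr, 37 C compound exposure of 2500 LYMP1-003 human lymphoblastoid cells/well in complete medium; qHTS concentration series; AC50 via standard Hill equation.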

[10] = Cell Viability - LYMP1-003 - Assay at 40 hr (AID 964); further: series mostly up to about 92 µM; nearly all actives have a fitted effect of over 60% in size
Method in brief: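 LYMP1-003 lymphoblastoid cells, 2500/well; 5 hr preincubation, 40 hr compound exposure, 37 C; CellTiter-Glo 30 min RT; luminescence; Hill-fit AC50. Positive control tetraoctylammonium bromide.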

[11] = Cell Viability - LYMP2-003 (AID 965);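 further: cells exposed to compounds for 24 h before reading; nearly all actives have a fitted effect of over 50% in size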
Method in brief: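 Human lymphoblastoid LYMP2-003 cells, 2500/well, exposed to compounds for 24 h at 37 C in complete medium. Viability read as intracellular ATP by CellTiter-Glo luminescence; AC50 from Hill-equation fits of qHTS concentration-response data.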

[12] = Cell Viability - LYMP2-004 (AID 966); further: nearly all actives have a fitted effect of over 65% in size
Method in brief: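 Luminescent ATP read-out (CellTiter-Glo, 30 min RT) after 24 hr compound exposure at 37 C; 2500 lymphoblastoid cells/well, complete medium. Decrease in ATP = cytotoxicity; AC50 from standard Hill model.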

[13] = Cell Viability - LYMP2-005 (AID 967); further: series mostly up to about 92 µM
Method in brief: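 Human lymphoblastoid LYMP2-005 cells, 2,500 per well in complete medium, rested 5 h at 37C then compound-treated 24 h at 37C. Intracellular ATP read by CellTiter-Glo luminescence after 30 min at room temperature; AC50 from Hill-equation fits of concentration-response data.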

[14] = Cell Viability - LYMP2-009 (AID 968); further: series mostly up to about 92 µM; nearly all actives have a fitted effect of over 55% in size
[15] = Cell Viability - LYMP2-011 (AID 969); further: nearly all actives have a fitted effect of over 60% in size
Method in brief: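 Luminescent ATP read-out (CellTiter-Glo, 30 min RT) after 24 hr compound exposure at 37 C in human lymphoblastoid cells, 2500 cells/well. Decreasing ATP indicates cytotoxicity; AC50 from standard Hill fit.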

[16] = Cell Viability - LYMP2-013 (AID 970); further: series mostly up to about 92 µM; nearly all actives have a fitted effect of over 55% in size
Method in brief: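 CellTiter-Glo luminescence (cellular ATP) read after 30 min at RT. Cells: human lymphoblastoid line, 2500/well, 24 hr compound exposure at 37 C. Tetraoctylammonium bromide positive control; AC50 via standard Hill fit of qHTS titrations.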

[17] = Cell Viability - LYMP2-015 (AID 971); further: nearly all actives have a fitted effect of over 55% in size
Method in brief: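 qHTS cytotoxicity: 2500 cells/well, 5 hr 37 C, compound 24 hr 37 C, CellTiter-Glo 30 min RT, luminescence. Loss of ATP = toxicity; AC50 via standard Hill fit.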

[18] = Cell Viability - LYMP2-017 (AID 972); further: series mostly up to about 92 µM; nearly all actives have a fitted effect of over 55% in size
Method in brief: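 Luminescent ATP read-out (CellTiter-Glo, 30 min RT) reports viable cell number. Cells: human lymphoblastoid line, 2500 per well, 5 hr preincubation, 24 hr compound exposure at 37 C. AC50 is derived from qHTS concentration-response data using the standard Hill model.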

[19] = Cell Viability - LYMP2-019 (AID 973); further: nearly all actives have a fitted effect of over 55% in size
Method in brief: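 qHTS, 1536-well; 2500 cells/well; 5 hr pre-incubation, 24 hr compound exposure, 37 C; CellTiter-Glo added, 30 min RT; luminescence read; AC50 via standard Hill equation.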

[20] = Cell Viability - LYMP2-021 (AID 974)
Method in brief: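 ATP luminescence (CellTiter-Glo, 30 min RT) after 24 h compound exposure at 37 C; 2500 human lymphoblastoid cells/well, 5 h settle beforehand. Cytotoxicity = concentration-dependent ATP drop, AC50 by Hill fit.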

Measured: outcome

CC(C)(c1cc(Br)c(O)c(Br)c1)c1cc(Br)c(O)c(Br)c1
inactive: [1] | [2] | [3] | [4] | [5] | [6] | [7] | [8] | [9] | [10] | [11] | [12] | [13] | [14] | [15] | [16] | [17] | [18] | [19] | [20]
